Data taken from the supplement of paper PMC12350171.

Assays:
Settings in all cases: 20 µM
[1] = tested on: Salmonella enterica typhimurium; assay: growth AUC normalised to DMSO control (fraction of control); higher = less growth inhibition, active = hit call of the paper
Procedure, shortened: (§1)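 Pathogens passaged twice anaerobically were inoculated at a starting OD578 of 0.01 into pre-reduced mGAM plates with drug at 20 μM and 1% DMSO, sealed with breathable membranes. Haemophilus parainfluenzae medium was supplemented with hemin and NAD. OD578 was read hourly for 24 h, with three biological replicates. Growth-curve AUC was computed by the trapezoidal rule up to the exponential-to-stationary transition and normalised to DMSO controls on the same plate.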

Shigella flexneri = assay: as above
Procedure, shortened: as §1

Vibrio cholerae = assay: as above
Procedure, shortened: as §1

[2] = tested on: Yersinia pseudotuberculosis; assay: as above
Procedure, shortened: as §1

P. vulgatus RND KO = assay: growth AUC normalised to DMSO control (median) (fraction of control); higher = less growth inhibition, active = hit call of the paper
Procedure, shortened: (§2)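 Anaerobic growth was tracked hourly at OD578 for 24 h in 96-well plates of mGAM seeded at OD578 0.01 with each approved-drug library compound at 20 μM and 1% DMSO. Strains had first been passaged twice overnight without oxygen. Three biological replicates were run. The reported median is the area under the curve, calculated by the trapezoidal rule on curves truncated at entry into stationary phase and normalised to vehicle wells on the same plate.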

P. vulgatus WT = assay: as above
Procedure, shortened: as §2

[3] = tested on: S. enterica typhimurium WT; assay: as above
Procedure, shortened: as §2

[4] = tested on: S. enterica typhimurium tolC KO; assay: as above
Procedure, shortened: as §2

Measured: growth AUC normalised to DMSO control
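Throughout, for growth AUC normalised to DMSO control (median): active when median AUC fell below 0.1.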

C#C[C@]1(O)CC[C@H]2[C@@H]3CCC4=Cc5oncc5C[C@]4(C)[C@H]3CC[C@@]21C [Danazol]
inactive: [1] 0.994 | Shigella flexneri 0.971 | Vibrio cholerae 0.991 | [2] 0.954 | P. vulgatus RND KO 0.982 | P. vulgatus WT 0.992 | [3] 1 | [4] 0.983

CC(=O)N(CC(C)C(=O)O)c1c(I)cc(I)c(N)c1I (centres undefined) [Iocetamic acid]
inactive: [1] 0.985 | Shigella flexneri 0.948 | Vibrio cholerae 0.939 | [2] 0.99 | P. vulgatus RND KO 0.984 | P. vulgatus WT 0.974 | [3] 0.989 | [4] 0.988

CC(C(=O)O)c1ccc(N2Cc3ccccc3C2=O)cc1 (centres undefined) [Indoprofen]
inactive: [1] 0.992 | Shigella flexneri 1.01 | Vibrio cholerae 1.03 | [2] 1.01 | P. vulgatus RND KO 0.975 | P. vulgatus WT 0.971 | [3] 0.993 | [4] 0.997
